These results are taken from PubChem BioAssay AID720706 (Broad Institute, 2013).

The campaign covered roughly 350,000 compounds. About 5,500 (1.6%) were called active.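 The calls were made as follows: active = significant combined selectivity score with lowered wild-type GFP, culture density cut under 30%, mutant RFP and density less affected; inactive = any of these conditions unmet.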 Only a selection was taken, and actives are over-represented in it overall.

The experiment in a line: reduced GFP signal of wild-type E. coli, primary screen, bacterial rRNA inhibitor project, GFP/RFP fluorescence, OD600, single point (AID 720706). As to conditions: E. coli WT GFP vs humanized-ribosome RFP mutants, 24 h; GFP signal change (wild-type ribosome): stronger effect = lower value, DMSO median 0, no signal -100; OD600 change: measured here: OD600 growth, DMSO median 0, no signal -100; RFP signal change: measured here: RFP humanized mutant strains, DMSO median 0, no signal -100, concentration not given here.
For the compound `C[C@H](CO)N1C[C@H](C)[C@@H](CN(C)Cc2ccc3c(c2)OCO3)OCCCC[C@H](C)Oc2ccc(NC(=O)Nc3ccc(C(F)(F)F)cc3)cc2C1=O`, the GFP signal change (wild-type ribosome) is 7.88% (inactive), the OD600 change was -5.08% and the RFP signal change was found to be 3.82%.

As for `CNC[C@H]1OCCCC[C@H](C)Oc2ccc(NC(=O)Nc3ccc(C(F)(F)F)cc3)cc2C(=O)N([C@H](C)CO)C[C@@H]1C`, the GFP signal change (wild-type ribosome) was -45.6% (inactive), the OD600 change is -74.3% and the RFP signal change was -0.5%.

As to `Cc1ccc(NC(=O)N2CCC(c3nc4c(nnn4Cc4c(F)cccc4Cl)c(=O)[nH]3)CC2)cc1`, the GFP signal change (wild-type ribosome) is -32.9% (active), the OD600 change is -18.6% and the RFP signal change turned out to be -4.28%.

Take `COc1ccccc1-c1cnc2c(c1)C(=O)N([C@@H](C)CO)C[C@H](C)[C@@H](CN(C)C(C)=O)O2`: the GFP signal change (wild-type ribosome) is 3.59% (inactive), the OD600 change was determined as 4.33% and the RFP signal change was -1.79%.

Take `COC(=O)C1=CN(Cc2ccc(OC)c(OC)c2)C=C(C(=O)OC)C1c1cccs1`: the GFP signal change (wild-type ribosome) is -4.13% (inactive), the OD600 change turned out to be -22.2% and the RFP signal change is 6.91%.

With `C/C=C/c1ccc2c(c1)O[C@H](CN(C)C(=O)Cc1ccncc1)[C@@H](C)CN([C@@H](C)CO)S2(=O)=O`, the GFP signal change (wild-type ribosome) is -0.815% (inactive), the OD600 change stood at -5.29% and the RFP signal change was 0.444%.

For the compound `C[C@H](CO)N1C[C@H](C)[C@H](CN(C)Cc2ccc3c(c2)OCO3)Oc2c(NS(=O)(=O)c3ccccc3)cccc2C1=O`, the GFP signal change (wild-type ribosome) is -1.49% (inactive), the OD600 change was 3.3% and the RFP signal change was -2.6%.

`O=C(Nc1cccc(Cl)c1)N1C[C@@H]2[C@H](c3ccccc31)[C@H](CO)N2Cc1ccncc1`: the GFP signal change (wild-type ribosome) was -19.3% (active), the OD600 change was determined as -14% and the RFP signal change stood at 2.23%.

For `COc1ccc(OC)c(/C(C)=N\NC(=O)c2cc3cc(Cl)ccc3n2C)c1`, the GFP signal change (wild-type ribosome) is -24% (active), the OD600 change was -9.4% and the RFP signal change came to -0.802%.

With `CC[C@]1(C(=O)OC)[C@H]2C(=O)N(Cc3ccccc3)C(=O)[C@H]2[C@H]2CN=C(SCc3ccc(C#N)cc3)N21`, the GFP signal change (wild-type ribosome) was -22.2% (active), the OD600 change was -6.29% and the RFP signal change amounted to 8.89%.

As to `O=C(Nc1ccccc1N1CCN(C(=O)c2ccccc2)CC1)c1ccco1`, the GFP signal change (wild-type ribosome) was -8.24% (inactive), the OD600 change amounted to -9.77% and the RFP signal change amounted to -0.948%.

Turning to `O=C(C[C@@H]1CC[C@@H]2[C@H](COC[C@H](O)CN2S(=O)(=O)c2ccc(F)cc2)O1)NCc1ccc(Cl)c(Cl)c1`, the GFP signal change (wild-type ribosome) was -20.8% (inactive), the OD600 change is -43.9% and the RFP signal change was determined as 0.781%.

As for `O=C(C1CCOCC1)N1C[C@H]2[C@@H](c3ccccc31)[C@@H](CO)N2Cc1ccccc1`, the GFP signal change (wild-type ribosome) was -1.33% (inactive), the OD600 change came out at 0.79% and the RFP signal change is -0.998%.

In the case of `COc1ccc(CNC(=O)/C(C#N)=C/c2cccc(OC)c2OC)cc1`, the GFP signal change (wild-type ribosome) was -12.3% (inactive), the OD600 change was -6.5% and the RFP signal change is 1.12%.

Take `O=C(COC(=O)c1ccc(O)cc1O)c1ccc2c(c1)OCCO2`: the GFP signal change (wild-type ribosome) is -13.2% (inactive), the OD600 change is -20.4% and the RFP signal change is 0.835%.

With `O=C(Nc1ccc(F)cc1)N1CC(=O)N2[C@H](CO)[C@H](c3ccc(C#Cc4ccccc4)cc3)[C@H]2C1`, the GFP signal change (wild-type ribosome) was -32.4% (inactive), the OD600 change is -57.1% and the RFP signal change was 29%.

`COc1ccc(Cl)cc1NC(=O)C(C)N1CCc2ccccc21` (stereo not drawn): the GFP signal change (wild-type ribosome) is -31% (active), the OD600 change is -24.4% and the RFP signal change is -3.11%.

Consider `Cc1c(-c2ccccc2)n[nH]c1C(=O)N=Nc1c(O)[nH]c2ccccc12`, for which the GFP signal change (wild-type ribosome) was -5.9% (inactive), the OD600 change is -4.62% and the RFP signal change was found to be 2.09%.

Take `CC(=O)N1C[C@@H]2C(c3ccccc3)[C@@H](C1)N2C(=O)NC(C)C` (stereo partly drawn): the GFP signal change (wild-type ribosome) is 1.98% (inactive), the OD600 change is 3.76% and the RFP signal change was determined as -1.21%.

For the compound `Cc1cc(C)cc(NC(=O)c2cccc(NC(=O)C3C4CC5OC(=O)C3C5C4)c2)c1` (stereo not drawn), the GFP signal change (wild-type ribosome) is -21.2% (active), the OD600 change is -14.4% and the RFP signal change amounted to 6.04%.

As for `COc1ccc(OC)c(CN2CCN(C(=O)CNC(=O)c3cc(C)cc(C)c3)CC2)c1`, the GFP signal change (wild-type ribosome) was 4.96% (inactive), the OD600 change stood at -6.51% and the RFP signal change is 0.577%.

For the compound `O=C(COC(=O)C1CCCO1)Nc1nc(-c2ccc(F)cc2)cs1` (stereo not drawn), the GFP signal change (wild-type ribosome) was -5.81% (inactive), the OD600 change is -14.9% and the RFP signal change was -1.04%.

`CC(C)NC(=O)Nc1ccc2c(c1)C(=O)N([C@@H](C)CO)C[C@H](C)[C@@H](CN(C)Cc1ccc(C(=O)O)cc1)OCCCC[C@H](C)O2`: the GFP signal change (wild-type ribosome) was -0.801% (inactive), the OD600 change came to 3.15% and the RFP signal change was -0.195%.

As to `C[C@H]1CN(C)C(=O)c2cccc(N(C)C)c2O[C@@H]1CN(C)C`, the GFP signal change (wild-type ribosome) is -0.435% (inactive), the OD600 change was 5.4% and the RFP signal change was -1.5%.

Regarding `COCC(=O)Nc1ccc2c(c1)C(=O)N(C)[C@H]1CC[C@@H](CC(=O)NCc3cccc(F)c3)O[C@H]1CO2`, the GFP signal change (wild-type ribosome) is 3.46% (inactive), the OD600 change amounted to 6.34% and the RFP signal change was 1.53%.

Regarding `COc1ccc2c3c(n(C)c2c1)[C@H](CO)N(C(C)=O)CC31CN(Cc2ccc(Cl)cc2)C1`, the GFP signal change (wild-type ribosome) is -5.13% (inactive), the OD600 change came to -14.3% and the RFP signal change was 1.56%.

`CCCN1C[C@H](C)[C@H](OC)CN(C)C(=O)c2cc(NC(=O)NC3CCCC3)ccc2OC[C@H]1C`: the GFP signal change (wild-type ribosome) was -0.637% (inactive), the OD600 change came out at 8.41% and the RFP signal change is 2.12%.

On to `CN(Cc1ccccc1F)C[C@H]1[C@@H](c2ccccc2)[C@@H](CO)N1S(C)(=O)=O`, for which the GFP signal change (wild-type ribosome) was -3.23% (inactive), the OD600 change is -1.8% and the RFP signal change was -1.06%.

In the case of `Cc1ccc(C(=O)OCC(=O)N2CC(C)CC(C)C2)cc1S(=O)(=O)N1CCCCC1` (stereo not drawn), the GFP signal change (wild-type ribosome) is -26.5% (inactive), the OD600 change amounted to -33.2% and the RFP signal change was -6.95%.

On to `COc1ccccc1NC(=O)N[C@H]1CC[C@H](CCNS(=O)(=O)c2ccc(Cl)cc2)O[C@H]1CO`, for which the GFP signal change (wild-type ribosome) is -12.2% (inactive), the OD600 change was -10.8% and the RFP signal change is 7.75%.

For `C[C@@H]1CN([C@@H](C)CO)S(=O)(=O)c2ccc(C#Cc3ccc(F)cc3)cc2O[C@@H]1CN(C)CC1CC1`, the GFP signal change (wild-type ribosome) is 3.12% (inactive), the OD600 change is -6.33% and the RFP signal change is 12.1%.

With `O=[N+]([O-])c1cc([N+](=O)[O-])c2cccnc2c1O`, the GFP signal change (wild-type ribosome) is -15.7% (inactive), the OD600 change was 19.1% and the RFP signal change was 3.26%.

For `O=C(Nc1ccc2c(c1)OCO2)C1CC1(Cl)Cl` (stereo not drawn), the GFP signal change (wild-type ribosome) was -1.64% (inactive), the OD600 change was 3.17% and the RFP signal change is -2.98%.
